# Data published in the supplement of paper PMC8728848.
# Only a selection was taken, and the strongest signals are over-represented in it overall.
# How the values were obtained:
# Experiment in all cases: glycan array binding signal (z-score within array); higher = stronger binding
# Settings in all cases: glycan notation: IUPAC condensed, linker removed
# [1] = system: Neu5Ac(a2-6)Gal(b1-4)GlcNAc(b1-2)Man(a1-3)[Neu5Ac(a2-6)Gal(b1-4)GlcNAc(b1-2)Man(a1-6)]Man(b1-4)GlcNAc(b1-4)GlcNAc
# In short: (§1)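 The Consortium for Functional Glycomics database supplied 3228 glycan arrays, of which those lacking an available protein sequence were dropped. The binding signal, a within-array Z-score, was averaged across arrays of the same protein sequence and across linkers. Negative scores can be read as non-binding.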
# [2] = system: Neu5Ac(a2-6)Gal(b1-4)GlcNAc(b1-2)Man(a1-3)[GlcNAc(b1-4)][Neu5Ac(a2-6)Gal(b1-4)GlcNAc(b1-2)Man(a1-6)]Man(b1-4)GlcNAc(b1-4)GlcNAc
# In short: as §1
# [3] = system: Neu5Ac(a2-6)Gal(b1-4)GlcNAc(b1-2)Man(a1-3)[Man(a1-6)]Man(b1-4)GlcNAc(b1-4)GlcNAc
# In short: as §1
# [4] = system: Neu5Ac(a2-6)Gal(b1-4)GlcNAc(b1-2)Man(a1-3)[Neu5Ac(a2-6)Gal(b1-4)GlcNAc(b1-2)Man(a1-6)]Man(b1-4)GlcNAc(b1-4)[Fuc(a1-6)]GlcNAc
# In short: as §1
# [5] = system: Neu5Ac(a2-6)Gal(b1-4)GlcNAc(b1-2)Man(a1-6)[GlcNAc(b1-2)Man(a1-3)]Man(b1-4)GlcNAc(b1-4)GlcNAc
# In short: as §1
# [6] = system: Neu5Ac(a2-6)Gal(b1-4)GlcNAc(b1-2)Man(a1-6)Man(b1-4)GlcNAc(b1-4)GlcNAc
# In short: as §1
# [7] = system: Neu5Ac(a2-6)Gal(b1-4)GlcNAc(b1-2)Man(a1-6)[Gal(b1-4)GlcNAc(b1-2)Man(a1-3)]Man(b1-4)GlcNAc(b1-4)GlcNAc
# In short: as §1
# [8] = system: Neu5Ac(a2-6)Gal(b1-4)GlcNAc(b1-2)Man(a1-3)[GlcNAc(b1-2)Man(b1-4)GlcNAc(b1-2)Man(a1-6)]Man(b1-4)GlcNAc(b1-4)GlcNAc
# In short: as §1
# [9] = system: Neu5Ac(a2-6)Gal(b1-4)GlcNAc(b1-2)Man(a1-3)[GlcNAc(b1-2)Man(a1-6)]Man(b1-4)GlcNAc(b1-4)GlcNAc
# In short: as §1
# [10] = system: Neu5Ac(a2-6)Gal(b1-4)GlcNAc(b1-2)Man(a1-6)[Man(a1-3)]Man(b1-4)GlcNAc(b1-4)GlcNAc
# In short: as §1
# Aggrecan (Rattus norvegicus), NP_071526, sequence (chain, as listed by the source): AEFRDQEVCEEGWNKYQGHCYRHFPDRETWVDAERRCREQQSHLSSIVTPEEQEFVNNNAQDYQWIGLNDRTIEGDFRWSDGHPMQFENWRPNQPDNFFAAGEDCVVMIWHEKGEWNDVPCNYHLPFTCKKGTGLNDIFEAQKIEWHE
# PILRa (Mus musculus), Q2YSF3, sequence (Q2YSF3 entry or part of it): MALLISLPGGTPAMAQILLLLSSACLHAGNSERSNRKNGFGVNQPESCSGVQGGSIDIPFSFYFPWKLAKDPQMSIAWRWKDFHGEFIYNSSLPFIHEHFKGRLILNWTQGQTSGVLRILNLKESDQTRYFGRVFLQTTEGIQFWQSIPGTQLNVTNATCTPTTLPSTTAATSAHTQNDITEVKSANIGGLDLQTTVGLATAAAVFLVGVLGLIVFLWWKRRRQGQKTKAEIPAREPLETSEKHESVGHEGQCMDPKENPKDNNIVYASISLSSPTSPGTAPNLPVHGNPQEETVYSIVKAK
# CHI3L1 (Homo sapiens), P36222, sequence (P36222 whole entry): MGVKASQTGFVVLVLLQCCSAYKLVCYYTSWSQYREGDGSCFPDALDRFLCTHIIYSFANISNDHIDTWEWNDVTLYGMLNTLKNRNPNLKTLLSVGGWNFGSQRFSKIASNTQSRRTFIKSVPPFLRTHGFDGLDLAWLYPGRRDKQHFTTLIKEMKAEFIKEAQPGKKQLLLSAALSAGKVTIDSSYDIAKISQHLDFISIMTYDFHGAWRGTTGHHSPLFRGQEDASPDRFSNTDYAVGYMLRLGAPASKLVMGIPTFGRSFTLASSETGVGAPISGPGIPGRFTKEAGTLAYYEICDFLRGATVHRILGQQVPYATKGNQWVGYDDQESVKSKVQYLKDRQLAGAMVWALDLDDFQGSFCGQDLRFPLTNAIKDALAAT
# C3b (Homo sapiens), P01024, sequence (P01024 23-667): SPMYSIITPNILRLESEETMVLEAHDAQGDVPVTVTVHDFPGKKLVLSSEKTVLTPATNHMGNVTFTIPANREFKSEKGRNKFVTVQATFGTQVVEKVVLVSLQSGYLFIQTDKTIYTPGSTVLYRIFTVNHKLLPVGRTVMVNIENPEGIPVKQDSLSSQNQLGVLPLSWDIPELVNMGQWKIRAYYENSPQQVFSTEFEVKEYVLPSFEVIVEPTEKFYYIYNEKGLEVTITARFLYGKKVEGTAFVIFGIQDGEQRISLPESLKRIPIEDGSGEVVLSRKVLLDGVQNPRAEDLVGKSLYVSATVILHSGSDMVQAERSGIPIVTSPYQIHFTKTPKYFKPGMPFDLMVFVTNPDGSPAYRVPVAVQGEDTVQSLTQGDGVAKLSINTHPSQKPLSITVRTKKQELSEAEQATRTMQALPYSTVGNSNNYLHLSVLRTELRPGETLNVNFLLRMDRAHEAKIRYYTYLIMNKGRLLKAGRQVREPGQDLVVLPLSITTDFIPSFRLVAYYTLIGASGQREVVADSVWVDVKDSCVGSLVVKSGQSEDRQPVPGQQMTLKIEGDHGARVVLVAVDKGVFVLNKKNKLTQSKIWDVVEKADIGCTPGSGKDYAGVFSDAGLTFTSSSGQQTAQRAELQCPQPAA
# PILRb (Mus musculus), Q2YSF2, sequence (Q2YSF2 entry or part of it): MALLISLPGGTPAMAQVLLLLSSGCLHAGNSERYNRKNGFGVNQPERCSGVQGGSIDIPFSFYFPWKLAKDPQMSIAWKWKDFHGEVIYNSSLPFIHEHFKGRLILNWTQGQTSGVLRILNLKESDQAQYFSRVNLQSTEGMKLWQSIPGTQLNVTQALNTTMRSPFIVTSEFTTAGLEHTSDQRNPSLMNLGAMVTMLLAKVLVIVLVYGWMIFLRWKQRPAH
# SRLC (Mus musculus), Q8VIF6, sequence (Q8VIF6 other isoform, or with tags, fused parts or gaps): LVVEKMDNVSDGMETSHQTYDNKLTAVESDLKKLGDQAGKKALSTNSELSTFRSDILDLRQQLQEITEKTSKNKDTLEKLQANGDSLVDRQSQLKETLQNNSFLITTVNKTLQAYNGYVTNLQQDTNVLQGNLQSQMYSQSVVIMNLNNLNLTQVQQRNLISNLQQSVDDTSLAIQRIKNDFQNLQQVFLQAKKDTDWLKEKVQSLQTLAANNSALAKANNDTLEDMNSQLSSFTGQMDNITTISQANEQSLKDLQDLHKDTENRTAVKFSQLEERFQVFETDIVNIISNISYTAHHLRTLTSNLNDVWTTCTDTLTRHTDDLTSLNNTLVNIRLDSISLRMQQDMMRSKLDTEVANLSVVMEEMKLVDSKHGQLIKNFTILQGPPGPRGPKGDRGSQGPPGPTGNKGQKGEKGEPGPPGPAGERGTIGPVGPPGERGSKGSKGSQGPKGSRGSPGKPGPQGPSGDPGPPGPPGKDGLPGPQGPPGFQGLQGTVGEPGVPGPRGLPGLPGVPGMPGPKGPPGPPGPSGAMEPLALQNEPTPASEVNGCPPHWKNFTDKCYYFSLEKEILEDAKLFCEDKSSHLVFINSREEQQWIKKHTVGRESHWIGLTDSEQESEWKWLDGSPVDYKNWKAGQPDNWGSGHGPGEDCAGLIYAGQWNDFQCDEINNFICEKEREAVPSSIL
# CHT (Homo sapiens), sequence (chain, as listed by the source): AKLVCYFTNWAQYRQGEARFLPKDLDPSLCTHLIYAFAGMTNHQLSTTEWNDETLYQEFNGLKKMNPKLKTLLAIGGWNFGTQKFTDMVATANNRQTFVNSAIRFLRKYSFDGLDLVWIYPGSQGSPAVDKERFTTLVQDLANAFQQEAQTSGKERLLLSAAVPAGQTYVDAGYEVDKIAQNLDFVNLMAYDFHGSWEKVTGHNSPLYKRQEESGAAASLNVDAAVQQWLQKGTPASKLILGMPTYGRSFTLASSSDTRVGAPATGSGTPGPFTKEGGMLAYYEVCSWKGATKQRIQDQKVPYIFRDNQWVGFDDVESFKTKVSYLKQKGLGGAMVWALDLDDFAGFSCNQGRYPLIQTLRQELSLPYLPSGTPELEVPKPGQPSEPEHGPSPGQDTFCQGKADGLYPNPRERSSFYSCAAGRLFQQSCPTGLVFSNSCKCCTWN
substance,measurement,setting,value
"C3b (Homo sapiens), P01024",glycan array binding signal (z-score),[1],0.001
MpAFP RI GFP (Marinomonas primoryensis),glycan array binding signal (z-score),[2],-0.435
same,glycan array binding signal (z-score),[3],0.118
same,glycan array binding signal (z-score),[4],2.72
same,glycan array binding signal (z-score),[5],-0.058
"PILRa (Mus musculus), Q2YSF3",glycan array binding signal (z-score),[6],-0.195
same,glycan array binding signal (z-score),[7],1.22
"CHI3L1 (Homo sapiens), P36222",glycan array binding signal (z-score),[8],-0.028
same,glycan array binding signal (z-score),[4],-0.039
"Aggrecan (Rattus norvegicus), NP_071526",glycan array binding signal (z-score),[9],-0.152
same,glycan array binding signal (z-score),[5],-0.187
same,glycan array binding signal (z-score),[10],-0.224
"PILRb (Mus musculus), Q2YSF2",glycan array binding signal (z-score),[5],-0.407
"SRLC (Mus musculus), Q8VIF6",glycan array binding signal (z-score),[1],-0.158
"Siglec-8 (Homo sapiens), Q9NYZ4",glycan array binding signal (z-score),[6],-0.178
same,glycan array binding signal (z-score),[6]; mutation: R125K,0.093
same,glycan array binding signal (z-score),[5]; mutation: R125K,-0.193
CHT (Homo sapiens),glycan array binding signal (z-score),"[1]; mutation: D138V, E140I",0.642
